Most compounds without a hit are left out; they make up all but 21% or so of the library.
Shiga toxin inh = blocks Shiga toxin action in Vero cells; Vero cells, Shiga toxin protein synthesis inhibition reporter; inhibition, % at 38.7 µM; actives 9.2% (n = 290,000); in the data active = inhibition mostly above about 28%, no sharp cut-off; inactive = mostly below about 43%
CHX counter = counter-screen for Shiga toxin inhibitors: cycloheximide protein synthesis inhibition | cell reporter, cycloheximide protein synthesis inhibition counterscreen | max response, % | actives 12% (n = 300,000); in the data active = max response mostly above about 13%, no sharp cut-off; inactive = mostly below about 14%; also: read at 38.3 µM for the half of the compounds with a filed dose
Pf growth 48h = P. falciparum growth inhibition at 48 hours (one generation) | P. falciparum luciferase growth in erythrocytes, 48 h | actives 5.9% (n = 310,000) | Potency, µM (titrated, usually from 28.7 µM), usual class: inhibitors
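Here the parasites carry a stable luciferase gene and grow inside erythrocytes in Albumax-based RPMI medium with compound for one erythrocytic cycle. Activity is scored as loss of luminescent signal.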
Pf growth 96h = P. falciparum growth inhibition at 96 hours; P. falciparum luciferase reporter growth, 96 h; Potency, µM (top dose mostly 28.7 µM), usual class: inhibitors; actives 6.9% (n = 320,000); AID 504834
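Infected RBCs, 2% Hct / 0.05% parasitemia final; luciferase-reporter P. falciparum; cpd 96 h, 37 C, 5% CO2; luciferase detection reagent; luminescence.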
SARS PLpro yeast = SARS-CoV PLP inhibition in yeast; Potency, µM (series often up to 32.9 µM), hits mostly activators; AID 485353; actives 0.19% (n = 330,000); S. cerevisiae expressing SARS-CoV PLpro, growth rescue; calls by dose curve; also: nearly all actives have a fitted effect of over 55% in size
NS1 function inh = influenza NS1 inhibition. Potency, µM (doses to about 46.1 µM). actives 0.4% (n = 270,000); calls by dose curve; also: actives are rising curves; nearly all actives have a fitted effect of over 50% in size
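Read-out: OD600 growth recovery of NS1-expressing budding yeast. Cells grown overnight at 30C in -URA glucose medium, washed, resuspended and diluted 1:100 in 2% galactose assay medium, pH 6.0. Same strain lacking NS1 served as positive control.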
A number is an active result; . = inactive; ? = inconclusive; / = no result given; [ ] = dose if it differs, or a comment. Unless noted, calls follow the shape of the dose curve; as a rule, active = well fitted inhibition curve with a large enough effect; inconclusive = small, poorly fitted or top-dose-only effect, or another doubt; inactive = no such curve, though single readings can be large or run the other way.

SMILES	Shiga toxin inh	CHX counter	Pf growth 48h	Pf growth 96h	SARS PLpro yeast	NS1 function inh
Cc1c(N=NC2=C(O)CCCC2=O)c(=O)n(-c2ccccc2)n1C	.	.	.	.[5.75 µM]	.	/
CCCCOc1ccc(N2C(N)=NC(N)=NC23CCCCC3)cc1	.	.	10.4µM	?	.	.
CCCCSc1n[nH]c(N)n1	.	.	.	.	.	.
CCN(CC)CC(=O)Nc1c(C#N)cnn1-c1ccccc1	.	.	.	.	.	.
O=C(COc1ccc(S(=O)(=O)N2CCCCC2)cc1)NCc1cccnc1	.	.	/	.	.	.
COCCNC(=O)CN(C(=O)CCC(=O)Nc1ccccn1)c1ccccc1F	.	.	.	.	.	/
OCc1nc2ccccc2n1CC(O)Cn1ccc2ccccc21 (stereo not given)	.	.	.	?	.	.
OC(CNCCNc1ncccc1C(F)(F)F)Cn1ccc2ccccc21 (stereo not given)	.	.	1.47µM	1.85µM	.	.
Cc1ccc(N2CCN(S(=O)(=O)N3CCOCC3)CC2)cc1C	.	.	.	.	.	/
COCCN(CCOC)c1nc(-c2ccccc2)nc2ccccc12	.	.	13µM	?	.	.
CC1(C)CNC(=O)CC(C)(C)N1	.	.	.	.	.	/
Cc1cccc([N+](=O)[O-])c1NC(=O)CN(Cc1ccccc1)Cc1ccccc1	.	.	?	8.28µM	.	.
C=CCn1c(O)c(/C(CC)=N/NC(=S)Nc2ccccc2)c(=O)[nH]c1=O	63	35	.	.	.	.
COc1ccc(N2CCN(C(=O)COC(=O)CCc3ccccc3OC)CC2)cc1	/	/	.	.	/	/
O=C(Nc1ccc2c(c1)OCO2)c1c(F)c(F)c(F)c(F)c1F	.	.	.	/	.	.
COc1ccc(CCNc2ncnc3c2oc2ccccc23)cc1OC	.	.	?	2.94µM	.	.
O=c1c(O)c(-c2ccc3c(c2)OCO3)oc2ccccc12	.	34.5	?	?	.	.
Cc1nc(N2CCOCC2)c2c3c(sc2n1)CCC3	.	.	10µM	?	.	/
Cc1oc(-c2ccc3ccccc3c2)nc1CN(C)C(C)c1ccncn1 (stereo not given)	.	.	.	.	.	.
C=CCNC(=O)c1cccc(C(F)(F)F)c1	.	.	.	.	.	.
COCCNC(=O)CN(c1cc(Cl)ccc1OC)S(=O)(=O)c1ccc(C)c([N+](=O)[O-])c1	.	.	?	.	.	.
CC(C)(C)NC(=O)NC(=O)COC(=O)c1c(F)cccc1Cl	108.9	35.6	.	.	.	.
CCOC(=O)c1ccc[n+](CC(=O)c2ccc(NC(=O)c3ccccc3)cc2)c1	.	.	.	?	.	.
Cc1ccc(S(=O)(=O)/N=C(/Nc2ccc3[nH]c(=O)[nH]c3c2)c2ccc(F)cc2)cc1	.	.	.	.	.	.
COc1ccc(N(CC(=O)NCc2ccncc2)S(=O)(=O)c2ccc(C)c([N+](=O)[O-])c2)cc1	.	.	1.85µM	.	.	.
SMILES	Shiga toxin inh	CHX counter	Pf growth 48h	Pf growth 96h	SARS PLpro yeast	NS1 function inh
O=C(Nc1ncccc1O)c1ccc2c(c1)OCO2	/	/	9.28µM	4.15µM	.	/
COc1ccc(N2CC(NC(=O)N3CCN(C(=O)c4ccco4)CC3)CC2=O)cc1OC (stereo not given)	/	/	.	.	.	/
O=C(c1cc2ccccc2cc1O)N1CCCC1	.	.	.	.	.	.
CCOC(=O)c1cc(CC)sc1/N=C/c1c(O)ccc2ccccc12	.	.	.	.	.	.
COc1cccc(CNC(=O)CCC2CCCN(C(=O)C3CCOCC3)C2)c1 (stereo not given)	.	.	.	?	.	.
CC1(C)Cc2c(C#N)c(SCCC#N)nc(N3CCOCC3)c2CS1	.	.	?	4.7µM	.	.
Cc1ccc(S(=O)(=O)N2CCN(C(=O)c3ccco3)CC2)c(C)c1	.	.	.	10.4µM	.	.
O=c1c2cc(NC(=S)N3CCCCCC3)ccc2nc2n1CCCCC2	.	.	.	.	.	.
O=C(NC(=S)Nc1ccc(Br)c(Cl)c1)C1CC1	32	26	.	?	?	.
C/C(=N/O)c1ccc2cc(Br)c3ccccc3c2c1	/	/	/	/	/	.
CC1CCN(C(=O)C(C)OC(=O)CSc2ccc([N+](=O)[O-])cc2)CC1 (stereo not given)	/	/	.	.	.	/
FC(F)(F)c1cc(Oc2ccccc2Cl)nc(-c2ccccn2)n1	.	.	.	.	.	.
CC1CCN(CC(O)COCCC23CC4CC(CC(C4)C2)C3)CC1 (stereo not given)	.	.	/	?	.	.
O=C(Nc1cccc(-c2csc(Nc3ccccc3)n2)c1)c1ccccc1	84	31	.	.	.	.
O=C(Nc1cccc(-c2csc(Nc3cccc(C(F)(F)F)c3)n2)c1)c1ccccc1	.	.	12µM	?	.	.
CCOc1ccc(C(=O)NCCC(=O)N2CCC3(CC2)NCCc2[nH]cnc23)cc1OCC	.	.	.	.	?	.
CSc1ccc(CN(C)C(=O)C(Cc2ccccc2)NC(=O)c2ccccc2)cc1 (stereo not given)	65.1	39.5	.	?	.	.
Cc1ccc(S(=O)(=O)N2CCN(C(=O)c3ccccc3Cc3ccccc3)CC2)c(C)c1	.	.	?	9.28µM	.	?
CC(C)c1nc(N2CCN(C(=O)c3ccco3)CC2)c(C#N)c2c1COC(C)(C)C2	.	.	?	?	.	.
Cc1ccc(CNC(=O)CSc2nc(=O)n3ccccc3n2)cc1	/	/	.	.	.	/
O=C(Cc1c(Cl)cccc1Cl)N/N=C/c1cccnc1	.	.	.	.	.	.
Cc1ccc(Oc2ccc(Cl)cc2NC(=O)c2ccc(F)cc2F)cc1	.	.	5.2µM	10µM	.	.
Cc1occc1C(=O)N/N=C/c1ccc(-c2ccccc2)cc1	75	37	.	.	.	.
CCCc1nnc(NC(=O)CCC(=O)N2CCN(CCOC(c3ccccc3)c3ccccc3)CC2)s1	.	.	10µM	?	.	.
Cc1ccc(OCC(=O)OCC(=O)c2ccccc2)cc1C	.	.	.	?	.	.
C#CCCOC(=O)N1C2=NC(C(=O)OC)=C(C(=O)OC)[C@@H]3N(C)c4ccccc4[C@]23C[C@H]1C(=O)OC	.	.	?	?	.	.
CCc1nnc(NC(=O)CSc2ccc(-c3nc4ccccc4[nH]3)cn2)s1	83	26	.	.	.	.
CCN(CC)C(=O)c1ccc(NC(=O)c2cc(S(=O)(=O)N3CCCCCC3)ccc2OC)cc1	/	/	7.4µM	9.3µM	.	/
Cc1ccc(C)c2sc(N3CCN(C(=O)c4ccc([N+](=O)[O-])o4)CC3)nc12	/	/	0.83µM	0.33µM	.	/

Assay outcomes deposited in PubChem by National Center for Advancing Translational Sciences (NCATS).
